From the supplement of paper PMC3545927
This is one part of the list. The true hit rate is not given.

Biological target: furin, P09958
Assay: furin cleavage Z-score vs untreated control; higher = more cleavage, active = 3.5 or more, inactive = 1 or less, 8 variable residues between constant flanks
Method: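 Multiplexed peptide-cDNA fusion cleavage assay. 8-mer variable peptides flanked by constant Cys-Ala (N-term) and Ala-Gly-Asn-Ala-Ser-Ala-Ser-Ala (C-term) and conjugated to a cDNA oligonucleotide were bead-immobilised via the N-terminus. They were treated with purified furin at a 1:10 enzyme:substrate ratio in 50 mM HEPES pH 7.5, 1 mM CaCl2, 100 mM NaCl for 7.5, 15 or 30 min. Released cDNA was counted by next-generation sequencing, and log counts versus no-furin controls were lowess-adjusted and converted to robust Z-scores.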

Sequence of furin, P09958 (P09958 whole entry): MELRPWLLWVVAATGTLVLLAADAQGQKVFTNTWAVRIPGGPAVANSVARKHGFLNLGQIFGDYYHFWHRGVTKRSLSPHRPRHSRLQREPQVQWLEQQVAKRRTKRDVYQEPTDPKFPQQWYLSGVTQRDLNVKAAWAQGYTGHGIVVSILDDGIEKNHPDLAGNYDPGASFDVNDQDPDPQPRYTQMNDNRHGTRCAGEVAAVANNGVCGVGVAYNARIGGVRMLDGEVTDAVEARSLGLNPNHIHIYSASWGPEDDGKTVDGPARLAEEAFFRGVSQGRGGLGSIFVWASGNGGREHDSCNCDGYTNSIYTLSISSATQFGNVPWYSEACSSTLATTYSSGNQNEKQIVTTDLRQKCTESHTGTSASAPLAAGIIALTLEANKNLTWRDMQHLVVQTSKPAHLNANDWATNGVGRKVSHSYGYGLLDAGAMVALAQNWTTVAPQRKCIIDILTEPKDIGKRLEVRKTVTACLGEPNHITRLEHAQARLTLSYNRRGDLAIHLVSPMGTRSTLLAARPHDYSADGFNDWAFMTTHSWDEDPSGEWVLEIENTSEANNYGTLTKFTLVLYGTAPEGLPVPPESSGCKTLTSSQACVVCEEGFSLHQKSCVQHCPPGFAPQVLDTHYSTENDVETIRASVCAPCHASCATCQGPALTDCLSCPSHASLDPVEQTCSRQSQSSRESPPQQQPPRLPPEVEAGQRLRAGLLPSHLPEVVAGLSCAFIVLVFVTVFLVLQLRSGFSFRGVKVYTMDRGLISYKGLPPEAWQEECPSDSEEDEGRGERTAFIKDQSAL

| Sequence | furin cleavage Z-score (7.5 min) | furin cleavage Z-score (15 min) | furin cleavage Z-score (30 min) |
| --- | --- | --- | --- |
| CANLEVVTSTAGNASASA [HC2281] | 0.776 (inactive) | -1.12 (inactive) | -0.725 (inactive) |
| CAMKSRLRRTAGNASASA [FS-1035] | 6.13 (active) | 6.71 (active) | 5.42 (active) |
| CAVRGRAGRSAGNASASA [FS-515] | 1.52 | 1.9 | 0.698 (inactive) |
| CAAKGRAGRSAGNASASA [FS-971] | 7.82 (active) | 7.81 (active) | 6.06 (active) |
| CAQLSRAGRSAGNASASA [FS-81] | 6.21 (active) | 8.4 (active) | 8.08 (active) |
| CAPPSVASSSAGNASASA [HC1258] | 0.0747 (inactive) | 0.138 (inactive) | 0.956 (inactive) |
| CARDVVCCSMAGNASASA [HC2113] | 0.281 (inactive) | -1.32 (inactive) | 2.45 |
| CARSERDVLLAGNASASA [FS-3077] | 1.87 | -0.515 (inactive) | 0.482 (inactive) |
| CARCRRTVSMAGNASASA [FS-1998] | 1.07 | 2.14 | 4.65 (active) |
| CAPDVVCCSMAGNASASA [HC2119] | -0.96 (inactive) | 1.32 | -0.361 (inactive) |
| CARSARPLVQAGNASASA [FS-2085] | -2.45 (inactive) | 0.432 (inactive) | -1.67 (inactive) |
| CADHRRSVDSAGNASASA [FS-2628] | -1.5 (inactive) | 0.662 (inactive) | 1.77 |
| CARSARDVSSAGNASASA [FS-2302] | 9.56 (active) | 8.78 (active) | 6.82 (active) |
| CARSARDTAQAGNASASA [FS-3168] | 5.29 (active) | 5.99 (active) | 5.11 (active) |
| CASVAHDGAGAGNASASA [HC1556] | -0.273 (inactive) | -3.13 (inactive) | 0.415 (inactive) |
| CARSARKSNFAGNASASA [FS-3073] | -1.18 (inactive) | 0.463 (inactive) | -0.0584 (inactive) |
| CARCRRSVSSAGNASASA [FS-2548] | 4.14 (active) | 2.68 | 3.73 (active) |
| CAGSWSTVSSAGNASASA [HC1362] | 0.499 (inactive) | -0.166 (inactive) | -0.172 (inactive) |
| CAYVGGPLTNAGNASASA [HC1501] | -0.238 (inactive) | -0.463 (inactive) | -0.523 (inactive) |
| CAQRVEFLVQAGNASASA [HC1470] | -0.81 (inactive) | 1.84 | 0.832 (inactive) |
| CAARGSPPSVAGNASASA [HC1256] | 0.929 (inactive) | -0.707 (inactive) | 1.93 |

| Sequence | furin cleavage Z-score (7.5 min) | furin cleavage Z-score (15 min) | furin cleavage Z-score (30 min) |
| --- | --- | --- | --- |
| CAETITLPQDAGNASASA [HC897] | -1.02 (inactive) | 0.648 (inactive) | -1.05 (inactive) |
| CAHVVTSTWVAGNASASA [HC2155] | -1.33 (inactive) | 0.00684 (inactive) | -0.368 (inactive) |
| CASTACSAHLAGNASASA [HC2503] | 0.199 (inactive) | 1.42 | -0.356 (inactive) |
| CARMAWDMMMAGNASASA [HC319] | -0.311 (inactive) | -0.626 (inactive) | -0.966 (inactive) |
| CATLPALSTGAGNASASA [HC501] | -1.14 (inactive) | 0.758 (inactive) | -0.483 (inactive) |
| CALKVPYFVRAGNASASA [HC614] | -0.584 (inactive) | 0.223 (inactive) | 0.218 (inactive) |
| CAGASRSPRGAGNASASA [FS-237] | 3.32 | 4.49 (active) | 5.42 (active) |
| CADRSRTPRGAGNASASA [FS-759] | 3.99 (active) | 4.25 (active) | 4.12 (active) |
| CAGAARLPRGAGNASASA [FS-777] | 0.571 (inactive) | 1.37 | 2.25 |
| CAGWLLSPRGAGNASASA [HC208] | 0.27 (inactive) | -1.63 (inactive) | 0.774 (inactive) |
| CAPERRDVCWAGNASASA [FS-1677] | -0.617 (inactive) | -1.12 (inactive) | 0.841 (inactive) |
| CASRCGSGPWAGNASASA [HC458] | -0.489 (inactive) | -1.8 (inactive) | -0.818 (inactive) |
| CAFPDRVKRNAGNASASA [FS-770] | 3.16 | 3.37 | 3.96 (active) |
| CACGKRFKKNAGNASASA [FS-219] | 1.2 | -0.0472 (inactive) | 1.28 |
| CAERRRQAGAAGNASASA [FS-1879] | -0.934 (inactive) | -0.697 (inactive) | -1.89 (inactive) |
| CALRRRLRKQAGNASASA [FS-362] | 4.47 (active) | 6.23 (active) | 5.78 (active) |
| CATWHRLRKGAGNASASA [FS-1427] | -1.13 (inactive) | -0.138 (inactive) | -1.3 (inactive) |
| CALRRRQKRQAGNASASA [FS-1234] | 11.3 (active) | 12.6 (active) | 9.62 (active) |
| CAWLKRQKRNAGNASASA [FS-318] | 12.5 (active) | 12.8 (active) | 10.3 (active) |
| CAFDQGWGPIAGNASASA [HC393] | -0.624 (inactive) | -1.32 (inactive) | -0.893 (inactive) |
| CATTPCSGSGAGNASASA [HC1936] | -2.04 (inactive) | 2.2 | -0.763 (inactive) |
